# In PubChem BioAssay:
# Values without a mark were called inactive. The rule behind the calls is not given here.
# Target: Pantothenate synthetase (Mycobacterium tuberculosis (strain ATCC 25618 / H37Rv)) (UniProt P9WIL5)
# Assay: Coupled enzyme confirmation of inhibitors against recombinant Mtb PanC (AID 375);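 note: 0% = full reaction with vehicle and 100% = no enzyme background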
# Details: coupled enzyme assay; at 10 µM, hits give high values
# Pantothenate synthetase (Mycobacterium tuberculosis (strain ATCC 25618 / H37Rv)), sequence (P9WIL5 whole entry, looked up): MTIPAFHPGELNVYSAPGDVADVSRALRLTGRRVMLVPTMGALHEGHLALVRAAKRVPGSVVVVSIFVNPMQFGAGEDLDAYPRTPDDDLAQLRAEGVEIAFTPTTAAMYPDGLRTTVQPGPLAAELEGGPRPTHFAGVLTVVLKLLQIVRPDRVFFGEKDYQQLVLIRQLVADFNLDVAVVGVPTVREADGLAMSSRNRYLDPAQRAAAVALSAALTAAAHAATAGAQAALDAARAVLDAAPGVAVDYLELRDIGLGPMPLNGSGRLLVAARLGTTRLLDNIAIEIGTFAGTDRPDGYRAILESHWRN
row,SMILES,inhibition [%]
1,c1ccc(Nc2ccccc2Nc2ccccn2)nc1,0
2,O=C(CSc1nnc(-c2ccccc2)o1)N1CCN(c2ccccc2)CC1,0
3,COc1ccc(Oc2c(C)oc3cc(OC(=O)N4CCOCC4)ccc3c2=O)cc1,3
4,O=C(NCC(=O)N(c1cnc2ccccc2c1)C(C(=O)NC1CCCC1)c1ccncc1)c1ccco1 (configuration not stated),0
5,CCOc1ccccc1N(CC(=O)N1CCOCC1)S(=O)(=O)c1ccccc1,0
6,Cc1cc(N2CCN(C3CCCC3)CC2)n2c(nc3ccccc32)c1C#N,0
7,CC(=O)Nc1ccc(S(=O)(=O)N2CCSC2c2ccccc2)cc1 (configuration not stated),7
8,CCOC(=O)CNC(=O)Nc1nnc(-c2ccc(OCC)cc2)o1,5
9,C[C@H](NC(=O)Nc1ccccc1F)C(=O)O,2
10,Cc1nc(NCCNC(=O)c2ccco2)c2c(C)c(C)sc2n1,2
11,Cc1onc(-c2ccccc2)c1C(=O)NCc1cccnc1,10
12,CCOC(=O)c1c(NC(=O)c2nn(CC)cc2Br)c(C#N)cn1-c1ccccc1,0
13,CCN1CCN(c2ncnc3c2cnn3-c2ccc(C)cc2C)CC1,9
14,CC(=O)C1=C(O)C(=O)N(c2ccc(C(=O)O)cc2)C1c1ccccc1 (configuration not stated),0
15,O=C(C1CCC(CNc2c(N3CCCCC3)c(=O)c2=O)CC1)N1CCc2ccccc2C1 (configuration not stated),0
16,O=C(CCN1C(=O)COc2ccccc21)NCCN1CCN(c2cccc(Cl)c2)CC1,0
17,CSc1cccc(NC(=O)C2CCN(S(C)(=O)=O)CC2)c1,0
18,CC(OC(=O)c1ccco1)C(=O)NCc1cccs1 (configuration not stated),0
19,CC(=O)NCc1nc2ccccc2n1C(C)C,0
20,CCCCS(=O)(=O)NC1=NCN(CCOC(=O)c2ccccc2)CN1,0
21,CCOC(=O)N1CCC(N2CC34C=CC(O3)C(C(=O)O)C4C2=O)CC1 (configuration not stated),0
22,CCNC(=O)CC1C(=O)N(c2ccccc2)C(=O)N1Cc1ccc(OC)cc1 (configuration not stated),0
23,Cc1ccc(-c2cc(C(F)F)n3ncc(C(=O)N4CCN(c5ccccn5)CC4)c3n2)cc1,6
24,O=C(Nc1ccc(S(=O)(=O)NCCc2ccccc2)cc1)c1ccc(Br)o1,3
25,CCOC(=O)C1=C(C)N(C)C(C)=C(C(=O)OCC)C1c1cccnc1,2
26,CC1/C(=N/O)C(CN(C)C)C2CC1C2(C)C (configuration not stated),0

row,SMILES,inhibition [%]
1,COc1cc(S(=O)(=O)n2nnc3ccccc32)c(OC)cc1Cl,3
2,CC(=O)Nc1ccc(Oc2cc(C#N)c(C#N)cc2N2CCCCCC2)cc1,0
3,O=C(O)CCCCCCC1C(=O)NC(=O)N1CCC(O)C1CCCCC1 (configuration not stated),0
4,CCc1ccccc1NC(=O)CSc1ncn[nH]1,0
5,CCCCc1nc2ccccc2n2cc3c(=O)n(C)c(=O)n(C)c3c12,0
6,CC1(c2ccc(OC(F)F)cc2)NC(=O)N(CC(=O)Nc2ccc3c(c2)OCO3)C1=O (configuration not stated),3
7,N#CC1=C(N)OC2=C(C(=O)CCC2)C1CCc1ccccc1 (configuration not stated),1
8,CCOc1ccccc1N(C(=O)c1ccco1)C(C(=O)NC1CCCC1)c1cccnc1 (configuration not stated),0
9,CCC(=O)Nc1cc(Cl)ccc1N1CCN(C(=O)CC)CC1,0
10,CCc1nnc(NC(=O)CN2CCN(c3ccccc3OC)CC2)s1,4
11,Cc1nn(-c2ccccc2)c(Cl)c1C(=O)NCC(=O)O,0
12,COC(=O)C(C#N)C(=C1C(=O)CC(C)(C)CC1=O)c1ccc(O)cc1 (configuration not stated),0
13,O=S(=O)(c1cccc2cnccc12)N1CCCNCC1,3
14,O=C(CCCn1c(=O)c2sccc2n(CC(=O)NCc2ccco2)c1=O)NCc1ccco1,0
15,C=CCn1c(SCc2cccc(C#N)c2)nnc1-c1ccccc1O,0
16,COc1ccc(NC(=O)CSc2nnc(-c3ccccc3C)n2C)cc1,0
17,Cn1cc(Cl)c(C(=O)N(Cc2ccccc2)c2ccccn2)n1,0
18,Cn1c(SCC(=O)Nc2ccc(F)cc2)nnc1-c1cccnc1,0
19,N#CC1=C(N)N(c2ccccc2)C(c2ccco2)C1(C#N)C#N (configuration not stated),2
20,COC(=O)c1ccc(COC(=O)c2c(C)nn(Cc3ccccc3Cl)c2Cl)o1,0
21,COc1cccc(-c2noc(-c3cccs3)n2)c1,1
22,CCSc1nc2ccccc2n1CCC(=O)O,0
23,CCC(C(=O)OCCN(CC)CC)c1ccccc1 (configuration not stated),0
24,CCC(C)(C(=O)NC1CCCC1)N(Cc1cccs1)C(C)=O (configuration not stated),2
25,Cc1ccc(S(=O)(=O)NCCCCC(NC(=O)OC(C)(C)C)C(=O)O)cc1 (configuration not stated) (tested in a mixture with another compound),0
26,CC1CCC(NC(=O)Cn2ncc3ccccc32)CC1 (configuration not stated),0

row,SMILES,inhibition [%]
1,CC1(C)CC(=O)C(CC(=O)NC(=O)NCc2ccccc2)=C(O)C1,0
2,O=C(O)C1C2CCC(O2)C1C(=O)NCCC1=CCCCC1 (configuration not stated),3
3,O=C(COC(=O)CCc1c[nH]c2ccccc12)NC1CCS(=O)(=O)C1 (configuration not stated),3
4,Cc1c(C#N)c2ncnc(-c3ccccc3)c2n1-c1ccccc1,0
5,Cn1c(=O)n(CC(=O)OCc2ccccc2)c(=O)c2c1nc1n2CCCN1C1CCCCC1,0
6,O=C(NCC(c1cccnc1)N1CCOCC1)c1ccco1 (configuration not stated),2
7,Cc1ccc(OCC(=O)NCCN2CCCC2)cc1,0
8,O=C(O)CCc1ccc(-c2cccs2)n1NC(=O)c1ccccc1Br,0
9,CNC(=O)c1ccccc1NC(=O)c1c(O)c2c([nH]c1=O)CCCC2,7
10,Cn1c(=N)c(S(=O)(=O)c2ccc(Cl)cc2)cc2c(=O)n3ccccc3nc21,0
11,CCOC(=O)COc1ccc(C2NC(C(=O)O)CS2)cc1 (configuration not stated),0
12,N#Cc1ccc(-c2csc(NC(=O)C3CC3)n2)cc1,0
13,CCOc1cc2[nH]c(=O)n(CCCCC(=O)NCc3ccco3)c(=O)c2cc1OCC,6
14,c1cc(C(c2nnnn2C2CCCC2)N2CCOCC2)ccn1 (configuration not stated),4
15,O=C(CCn1c(=O)sc2ccccc21)NC1=NCCS1,3
16,Cc1ccc2cc(CCNC(=O)C(C)C)c(=O)[nH]c2c1C,3
17,CCOC(=O)N1CCN(CC(=O)Nc2c(C(=O)OC)[nH]c3cccc(Cl)c23)CC1,0
18,Cc1cccc(OCC(=O)N(Cc2cccs2)C2CCS(=O)(=O)C2)c1C (configuration not stated),3
19,Cc1ccc(-n2c(=O)c(C#N)cc3c(=O)n4ccccc4nc32)cc1,0
20,O=C(CCN1CCN(c2ccc(F)cc2)CC1)Nc1ccccc1F,1
21,Nc1nc2n(n1)C(c1cccc(Br)c1)CC(c1ccc(F)cc1)N2 (configuration not stated),0
22,COc1ccc(/C=N/n2cnnc2SCc2ccc(OC)cc2)cc1,0
23,Oc1ccccc1-c1nnc(COc2ccc(Cl)cc2Cl)o1,1
24,Cc1cccc(-c2nc(CN3CCCC(C(=O)NC4CCCC4)C3)c(C)o2)c1 (configuration not stated),0
25,Cc1ccc(-c2cn3nc(C)c(C)nc3n2)cc1,1
26,COc1cccc(CNC(=O)CCn2c(=O)oc3ccccc32)c1,0

row,SMILES,inhibition [%]
1,O=C(O)c1ccc2c(c1)C(=O)N(c1ccc(Cl)cn1)C2=O,8
2,NC(=O)c1cccc(S(=O)(=O)N2CCCCC2)c1,0
3,O=C(NCc1ccco1)c1noc2c1CCCCC2,12
4,Cc1cc(C)c2c(=O)[nH]c(=O)n(Cc3ccccc3)c2n1,0
5,O=C1CCc2cc(OCCCCc3nnnn3C3CCCCC3)ccc2N1,3
6,Cc1ccc(-c2nnc(SC(C)C#N)n2N)cc1 (configuration not stated),3
7,COCCCN1C(=O)C(O)=C(C(=O)c2ccco2)C1c1ccc(Br)cc1 (configuration not stated),6
8,COc1cccc(N(C(C)=O)c2nc(C)cc(C)c2C#N)c1,0
9,CCc1nccn1S(=O)(=O)c1ccc(C)c(C)c1,0
10,O=C(Nc1cccc(NC(=O)c2cccnc2)c1)c1cccnc1,1
11,CCOCCCNCC(=O)N1CCN(S(=O)(=O)c2ccc(C)cc2)CC1,0
12,CCOc1ccc(C(=O)N(Cc2ccc(N(C)C)cc2)C2CCS(=O)(=O)C2)cc1 (configuration not stated),0
13,O=S(=O)(c1cccc(S(=O)(=O)N2CCC(N3CCCCC3)CC2)c1)N1CCOCC1,0
14,Cc1ccc(Cn2c(SCCN3CCCCC3)nc3c2c(=O)[nH]c(=O)n3C)cc1,2
15,Cn1c(=O)cc(OCC(=O)N2CCN(c3cccc(C(F)(F)F)c3)CC2)c2ccccc21,12
16,CCc1c(C)c2c(C)nn(-c3ccccc3)c2[nH]c1=O,0
17,O=C(Nc1ccncc1)C1c2ccccc2Oc2ccccc21,0
18,Cc1cnc(NC(=O)C2=C(O)c3ccccc3S(=O)(=O)N2C)s1,0
19,N#CCCN1CCN(S(=O)(=O)c2ccc(S(=O)(=O)NC3CCCCC3)cc2)CC1,0
20,O=C(CSc1nc2ncccc2[nH]1)Nc1ccc2c(c1)OCCO2,0
21,COc1ccc(CCn2c(N)c(C#N)c3nc4ccccc4nc32)cc1OC,0
22,Clc1ccc(OCCCn2cncn2)cc1Cl,0
23,COc1ccccc1N1CCN(C(=O)N2CCOCC2)CC1,0
24,CN(C)CCC(c1ccc(Br)cc1)c1ccccn1 (configuration not stated),0
